Consider 8 compounds from PubChem BioAssay (NCI).

Compounds without any hit were thinned out: in the full panel of roughly 83,000, 20% have a hit.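 Compound tested at a single concentration for 48 hours in 96-well plates; a percent growth value below 10 was scored as active.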 Unmarked numbers belong to inactive results. The source made the active and inactive calls.

Some test systems named below: SR leukemia; RPMI-8226 leukemia; OVCAR-8 ovarian; OVCAR-5 ovarian; OVCAR-4 ovarian; SK-OV-3 ovarian; IGROV1 ovarian; OVCAR-3 ovarian; HS 578T breast; NCI/ADR-RES ovarian; T-47D breast; BT-549 breast; MDA-MB-435 melanoma; SW-620 colon; MCF7 breast; HCT-116 colon; HCC-2998 colon; KM12 colon.
Assay in all cases: NCI-60 one-dose screen, 48 h (100 = growth as untreated, 0 = no growth, -100 = all killed)
Settings in all cases: 10 µM unless noted

On to `CC(=O)C1=C(O)C=C2Oc3c(C(=O)/C=C/c4cc(Cl)cc(Cl)c4)c(O)c(C)c(O)c3[C@]2(C)C1=O`, for which the growth was -20.5% (active) with SR leukemia; -22.1% (active) in the assay with RPMI-8226 leukemia; -24.3% (active) in the assay on OVCAR-8 ovarian; 0.163% (active) in the assay on OVCAR-5 ovarian; 8.73% (active) in the assay on OVCAR-4 ovarian; -24.4% (active) in the assay with SK-OV-3 ovarian. In addition, the growth was -13.8% (active) in the assay with IGROV1 ovarian; -28.6% (active) in the assay on OVCAR-3 ovarian; -16.6% (active) in the assay with HS 578T breast; -40.9% (active) in the assay on NCI/ADR-RES ovarian; -24.4% (active) with T-47D breast; -19.9% (active) in the assay on BT-549 breast. The growth was -42.2% (active) with MDA-MB-435 melanoma; 0.897% (active) in the assay on SW-620 colon; -10.6% (active) in the assay with MCF7 breast; -15.9% (active) with HCT-116 colon; -46.9% (active) with HCC-2998 colon; -6.77% (active) with KM12 colon.
On to `O=C(CN1CCN(c2cc3c(cc2F)c(=O)c(C(=O)O)cn3C2CC2)CC1)Nc1cc(=O)[nH]c(=O)[nH]1`, for which the growth is 102% with SR leukemia; 108% in the assay on RPMI-8226 leukemia; 101% with OVCAR-8 ovarian; 96.4% in the assay on OVCAR-5 ovarian; 113% with OVCAR-4 ovarian; 110% with SK-OV-3 ovarian. The growth with IGROV1 ovarian was 96.4%; in the assay on OVCAR-3 ovarian, 113%; in the assay on HS 578T breast, 95.6%; with NCI/ADR-RES ovarian, 102%; in the assay on T-47D breast, 103%; in the assay with BT-549 breast it was 83.3%. The growth with MDA-MB-435 melanoma was 102%; with SW-620 colon, 95.4%; in the assay with MCF7 breast, 101%; with HCT-116 colon, 91.2%; in the assay with HCC-2998 colon it was 98.1%; with KM12 colon, 108%.
For `CS(=O)(CCCCN=C=S)=NC(=O)c1c(F)c(F)c(F)c(F)c1F` (centres undefined), the growth in the assay with SR leukemia was 23.1%; in the assay with RPMI-8226 leukemia, -3.75% (active); with OVCAR-8 ovarian, 97.3%; in the assay with OVCAR-5 ovarian, 100%; in the assay with OVCAR-4 ovarian, 112%; in the assay on SK-OV-3 ovarian, 97.3%. Besides, the growth is 106% in the assay with IGROV1 ovarian; 102% with OVCAR-3 ovarian; 88.7% with HS 578T breast; 103% in the assay with NCI/ADR-RES ovarian; 44.2% in the assay on T-47D breast; 97.1% in the assay with BT-549 breast. In addition, the growth with MDA-MB-435 melanoma was 99.1%; with SW-620 colon it was 74.5%; in the assay on MCF7 breast, 12.8%; in the assay on HCT-116 colon it was 86.4%; in the assay on HCC-2998 colon it was 94%; in the assay on KM12 colon, 54.2%.
In the case of `CCCCN(CCCC)Cc1c(C)[nH]c2cc(OC)ccc2c1=O`, the growth with SR leukemia is 92.8%; in the assay with RPMI-8226 leukemia, 99.7%; in the assay with OVCAR-8 ovarian, 91.9%; in the assay on OVCAR-5 ovarian it was 119%; with OVCAR-4 ovarian it was 106%; in the assay with SK-OV-3 ovarian, 92.2%. The growth with IGROV1 ovarian is 113%; in the assay with OVCAR-3 ovarian it was 96.6%; in the assay on HS 578T breast, 103%; in the assay on NCI/ADR-RES ovarian, 104%; in the assay with T-47D breast, 95.7%; with BT-549 breast, 108%. For the same compound, the growth in the assay on MDA-MB-435 melanoma is 104%; with SW-620 colon, 101%; in the assay with MCF7 breast, 94.8%; in the assay on HCT-116 colon, 95.2%; with HCC-2998 colon, 94.6%; in the assay with KM12 colon, 104%.
For the compound `COc1cc2nc3cc([N+](=O)[O-])ccc3c(NCCCNCC(C)(C)O)c2cc1OC`, the growth was 5.93% (active) in the assay with SR leukemia; -9.27% (active) in the assay with RPMI-8226 leukemia; -45% (active) with OVCAR-8 ovarian; -3.65% (active) with OVCAR-5 ovarian; -37.2% (active) in the assay on OVCAR-4 ovarian; -46% (active) in the assay on SK-OV-3 ovarian. In addition, the growth in the assay on IGROV1 ovarian is -18% (active); in the assay with OVCAR-3 ovarian, -60.3% (active); in the assay on HS 578T breast, -18.6% (active); in the assay on NCI/ADR-RES ovarian, 87.6%; in the assay on T-47D breast it was -40.6% (active); in the assay with BT-549 breast, -71.3% (active). Moreover, the growth in the assay on MDA-MB-435 melanoma was -85.8% (active); with SW-620 colon, -11.8% (active); in the assay on MCF7 breast, -33.5% (active); with HCT-116 colon, -46% (active); with HCC-2998 colon, -70.2% (active); in the assay on KM12 colon it was -47.2% (active).
Take `COc1ccc(-c2c(C)noc2-c2ccc(O)cc2O)cc1`: the growth in the assay with SR leukemia is 31.1%; in the assay on RPMI-8226 leukemia, 50.7%; in the assay with OVCAR-8 ovarian, 99.9%; in the assay on OVCAR-5 ovarian, 112%; in the assay with OVCAR-4 ovarian, 76.4%; with SK-OV-3 ovarian it was 94.1%. Also, the growth with IGROV1 ovarian was 87%; in the assay on OVCAR-3 ovarian, 80.5%; in the assay on HS 578T breast it was 106%; in the assay with NCI/ADR-RES ovarian it was 94.6%; in the assay with T-47D breast, 86.9%; with BT-549 breast, 112%. The growth was 87.1% in the assay on MDA-MB-435 melanoma; 69.5% in the assay with SW-620 colon; 67.6% in the assay with MCF7 breast; 77.9% with HCT-116 colon; 111% with HCC-2998 colon; 64.4% in the assay with KM12 colon.
In the case of `O=C(N/N=C/c1ccc(O)cc1O)c1cccnc1`, the growth with SR leukemia is -6.2% (active); in the assay on RPMI-8226 leukemia it was 44.6%; in the assay with OVCAR-8 ovarian, -8.42% (active); in the assay with OVCAR-5 ovarian it was 77.6%; in the assay on OVCAR-4 ovarian, 32.6%; in the assay on SK-OV-3 ovarian it was 46.8%. Moreover, the growth in the assay on IGROV1 ovarian was 44.3%; in the assay with OVCAR-3 ovarian, 19.8%; in the assay with HS 578T breast, 71.6%; with NCI/ADR-RES ovarian, 19.1%; with T-47D breast, 26.9%; in the assay with BT-549 breast it was 59.5%. Besides, the growth in the assay with MDA-MB-435 melanoma is 63.8%; in the assay on SW-620 colon, 44.6%; in the assay on MCF7 breast, 7.27% (active); in the assay with HCT-116 colon, 29.8%; with HCC-2998 colon, 35.1%; in the assay on KM12 colon it was 58.3%.
In the case of `COc1cc(-c2cc(-c3nc4ccc(Cl)cc4[nH]3)[nH]n2)cc(OC)c1OC`, the growth in the assay with SR leukemia was 41.9%; with RPMI-8226 leukemia, 9.58% (active); in the assay on OVCAR-8 ovarian it was 3.73% (active); in the assay on OVCAR-5 ovarian, 97.3%; with OVCAR-4 ovarian it was 32.2%; in the assay on SK-OV-3 ovarian it was 61.7%. Moreover, the growth with IGROV1 ovarian was 44.3%; in the assay with OVCAR-3 ovarian, 57.8%; in the assay with HS 578T breast, 84.2%; with NCI/ADR-RES ovarian, 20%; with T-47D breast it was 0.183% (active); in the assay with BT-549 breast, 22.4%. Further, the growth in the assay with MDA-MB-435 melanoma was 39.5%; in the assay on SW-620 colon it was 78.7%; in the assay on MCF7 breast it was 47%; with HCT-116 colon, 49.4%; in the assay on HCC-2998 colon it was 89%; in the assay with KM12 colon, 47%.
